Six1-Eya2 inh = blocks human Six1 binding to Eya2; Q15475+O00167; AlphaScreen GST-Six1/His-Eya2 binding, biochemical; hits give low values; activity change, % (test concentration not listed); 0.56% of 360,000 active; AID 651725; in the data active = activity change below about -65%; inconclusive = mostly about -30% to -63%
Target sequence (O00167 whole entry, looked up): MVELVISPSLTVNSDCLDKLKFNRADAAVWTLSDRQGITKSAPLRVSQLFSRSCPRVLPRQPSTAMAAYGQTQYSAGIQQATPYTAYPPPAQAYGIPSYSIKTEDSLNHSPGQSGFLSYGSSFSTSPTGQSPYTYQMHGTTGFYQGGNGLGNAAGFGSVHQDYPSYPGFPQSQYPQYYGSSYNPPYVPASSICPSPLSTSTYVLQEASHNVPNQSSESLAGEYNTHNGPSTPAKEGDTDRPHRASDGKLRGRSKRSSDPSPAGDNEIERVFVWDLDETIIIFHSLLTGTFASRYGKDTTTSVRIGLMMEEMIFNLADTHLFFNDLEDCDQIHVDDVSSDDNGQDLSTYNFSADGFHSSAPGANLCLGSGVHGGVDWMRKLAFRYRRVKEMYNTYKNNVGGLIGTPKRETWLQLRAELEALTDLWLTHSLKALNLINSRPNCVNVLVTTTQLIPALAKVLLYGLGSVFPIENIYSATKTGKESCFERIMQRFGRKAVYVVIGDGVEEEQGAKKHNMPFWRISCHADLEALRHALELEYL
Target sequence (Q15475 whole entry, looked up): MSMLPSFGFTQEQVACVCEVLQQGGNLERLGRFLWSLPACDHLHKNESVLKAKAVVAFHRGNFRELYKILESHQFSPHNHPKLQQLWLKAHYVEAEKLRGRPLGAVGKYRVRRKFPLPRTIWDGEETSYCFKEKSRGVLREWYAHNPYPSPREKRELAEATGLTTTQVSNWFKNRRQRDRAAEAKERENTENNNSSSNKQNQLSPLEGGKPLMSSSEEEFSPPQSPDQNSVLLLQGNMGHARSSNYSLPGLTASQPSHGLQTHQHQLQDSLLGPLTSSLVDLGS
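Compounds are tested against tagged Six1 and Eya2 proteins bridged by glutathione donor and nickel acceptor beads; after a one-hour incubation at 37 °C without light, AlphaScreen emission is recorded.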
IL-1B inflam inh = inflammasome signaling inhibition, IL-1 beta readout; activity change, % at 57.5 µM; THP-1 LPS/ATP IL-1B secretion, AlphaLISA, 16 h; hits give low values; 4.7% of 360,000 active; in the data active = activity change below about -50%; inconclusive = mostly about -30% to -49%
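THP-1 cells pretreated 1 hr with compounds (up to 57.5 uM final), then stimulated with LPS (250 ng/mL final) plus ATP (1.25 mM final); secreted IL-1B measured by AlphaLISA after 16 hr, decreased signal indicating inhibition.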
CtBP-E1A blk = blocks the CtBP interaction with E1A; AlphaScreen GST-E1A/His-CtBP binding, 1536-well; hits give low values; activity change, % (concentration not given with the values); 0.49% of 340,000 active; in the data active = activity change below about -65%; inconclusive = mostly about -30% to -63%
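Protein mix (5X: 125 nM each GST-E1A, His-CtBP) was incubated with pinned compound 2 h at 37 deg C in dark, in 50 mM Tris pH 8.0 buffer with 300 mM NaCl. Glutathione donor and nickel acceptor beads followed; AlphaScreen signal read after 1 h.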
TDP1 inh = inhibitors of human tyrosyl-DNA phosphodiesterase TDP1; 0.28% of 350,000 active; recombinant TDP1, AlphaScreen DNA substrate cleavage; Q9NUW8; Potency, µM (highest dose often 130 µM), for inactives: top-dose activity change, negative = inhibition, hits mostly inhibitors; note: potency is the fitted concentration of half-maximal effect; nearly all actives have a fitted effect of over 40% in size
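E. coli-derived human Tdp1, 1 nM final. Cpd preinc 15 min RT; substrate 15 nM final, 5 min RT; AS bead mix 10 ug/ml final, 10 min RT. Signal loss = tyrosine-FITC cleavage. No-enzyme wells = max signal.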
TDP1 cell CPT = growth inhibition of DT40 Tdp1-/-;hTDP1 cells with camptothecin (screen for TDP1 inhibitors). chicken DT40 Tdp1-/-;hTDP1 cells + 20 nM CPT, ATP luminescence, 48 h. Potency, µM (top dose mostly 46.2 µM), for inactives: top-dose activity change, negative = growth inhibition, hits mostly inhibitors. 12% of 420,000 active. AID 686979; note: potency is the fitted concentration of half-maximal effect; nearly all actives have a fitted effect of over 55% in size
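Chicken DT40 Tdp1-/- cells complemented with human TDP1, 400 cells/well, exposed to compounds plus 20 nM camptothecin for at least 48 h at 37 C; viability read as ATP content by CellTiter-Glo luminescence.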
TDP1 cell noCPT = qHTS for Inhibitors of human tyrosyl-DNA phosphodiesterase 1 (TDP1): qHTS in cells in absence of CPT | DT40 Tdp1-/- hTDP1 cells, no CPT, ATP luminescence, 48 h | Potency, µM (highest dose often 46.2 µM), for inactives: at the highest dose activity change, negative = growth inhibition, most hits filed as inhibitors | 15% of 420,000 active; note: potency is the fitted concentration of half-maximal effect; nearly all actives have a fitted effect of over 55% in size
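Chicken DT40 Tdp1-/- cells complemented with human TDP1, screened without camptothecin (DMSO vehicle only), 400 cells/well. Compounds pin-transferred, cells incubated at 37 °C for at least 48 hr. Growth read as ATP-dependent luminescence (CellTiter-Glo, 30 min at RT).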
The depositor's hits bear a star; i = inactive; ? = inconclusive; . = no result shown; [ ] = dose if it differs, or a comment. An excerpt weighted towards active compounds, which were near 18% of everything screened. Unless noted, calls come from the whole dose curve; as a rule, active = well fitted curve in the direction sought with a large enough effect; inconclusive = small, poorly fitted or top-dose-only effect, or another doubt; inactive = no such curve, though single readings can be large; an effect the other way counts as inactive or inconclusive. % is set by controls: 0 for no effect and ±100 for the full control effect.

SMILES	Six1-Eya2 inh	IL-1B inflam inh	CtBP-E1A blk	TDP1 inh	TDP1 cell CPT	TDP1 cell noCPT
Cc1c(C(=O)Nc2ccc3c(c2)OCO3)sc2nc(-c3ccccc3)cn12	-2	-4	5	5%	?	?
Cc1cccnc1C(NC(=O)C1CCN(CCOc2ccc(Cl)cc2Cl)CC1)c1ccc(Cl)cc1 (stereo not drawn)	-11	?	-1	.	12µM*	7.3µM*
Cc1ccc(C23CC4CC(CC(C(=O)NC(C)C)(C4)C2)C3)cc1	3	-20	6	.	?	26µM*
Cc1cc(C)c(C#N)c(Sc2nc(C)c([N+](=O)[O-])c(C)c2C#N)n1	-1	?	-16	.	3.7µM*	5.8µM*
CCOc1cc(/C=N/NC(N)=O)ccc1OCC(=O)Nc1ccc(C)c(C)c1	-7	-15	5	8%	21µM*	23µM*
CC(C)Cn1c(=O)c2sccc2n2c(CCCC(=O)Nc3ccc(Cl)cc3)nnc12	.	.	.	5%	?	18µM*
Cc1cc(C)nc(N(C#N)CCOc2ccc(Cl)cc2)n1	13	-20	4	3%	3%	-24%
CCCC(=O)NCCc1nc2ccccc2n1CC(=O)c1ccccc1	3	5	13	3%	-11%	-6%
O=S(=O)(c1ccc(Br)cc1)c1nc(-c2ccco2)oc1SCc1ccccc1Cl	.	.	.	6%	16µM*	?
Cc1cc2c(n1-c1ccc(C(=O)NCCc3ccccc3)cc1)CCC(C)C2 (stereo not drawn)	.	.	.	6%	18µM*	21µM*
Nc1cccc(Nc2nc(OC(C(F)(F)F)C(F)(F)F)nc(OC(C(F)(F)F)C(F)(F)F)n2)c1	-9	-89*	-3	4%	21µM*	23µM*
COc1cc(C(=O)NC(=S)Nc2ccc(Cc3ccncc3)cc2)cc(OC)c1OC	-23	-5	2	.	?	?
S=C1N(c2ccccc2)C(c2ccccc2)N2CCCN12 (stereo not drawn)	6	-6	5	-4%	1%	-28%
Cc1ccc(Cl)cc1NC(=O)c1oc2ccc(S(=O)(=O)N(C)C3CCCCC3)cc2c1C	.	.	.	-3%	21µM*	?
Cc1ccc(S(=O)(=O)c2ccccc2)cc1S	.	.	.	5%	.	.
CC1=C2CCCC[C@@]23C2C(=O)N(C)C(=O)[C@@H]2ON3OC1 (stereo partly drawn)	6	-11	-3	.	19%	5%
CCC(=O)N1CCc2cc(S(=O)(=O)N3CCCCC3CC)ccc21 (stereo not drawn)	1	-4	-3	0%	-25%	-9%
COC(=O)CC1C(=O)NCCN1C(=O)Nc1cccc(Cl)c1 (stereo not drawn)	6	-2	-2	-2%	0%	3%
O=C(NC1CCC(O)CC1)c1ccc(-c2ccc([N+](=O)[O-])cc2)o1 (stereo not drawn)	-5	-12	.	.	16µM*	16µM*
N#Cc1ccc2ccn(CC(=O)NCc3ccccc3)c2c1	6	0	4	-2%	?	18µM*
CCOC(=O)C1CCCN(C(=O)Cn2cnc3sc(C)c(S(=O)(=O)N4CCOCC4)c3c2=O)C1 (stereo not drawn)	12	-53*	-10	5%	0%	-9%
COc1ccc(CNC(=O)C2CCN(S(=O)(=O)c3ccc4nc5c(c(C(=O)O)c4c3)CC(C)CC5)CC2)cc1 (stereo not drawn)	-73*	11	-82*	4%	0%	24%
CCn1c(SCC(=O)Nc2nc(-c3ccc(C)cc3)cs2)nnc1-c1ccccc1O	-15	-51*	-6	8%	?	?
CC(Sc1ccccc1)C(=O)N1CCN(S(=O)(=O)c2ccccc2)CC1 (stereo not drawn)	3	0	-1	7%	-9%	-14%
CCOC(=O)c1c(NC(=O)COC(=O)c2ccc(C)s2)sc2c1CC(C)(C)NC2(C)C	8	-59*	-11	3%	?	18µM*
SMILES	Six1-Eya2 inh	IL-1B inflam inh	CtBP-E1A blk	TDP1 inh	TDP1 cell CPT	TDP1 cell noCPT
O=S1(=O)CC(N2CCN(CCO)CC2)CN1Cc1cn(Cc2ccc(C(F)(F)F)cc2)nn1 (stereo not drawn)	11	14	4	.	-28%	-20%
CCCSc1nnc2c(n1)OC(c1ccc(OCC(=O)O)cc1)Nc1ccccc1-2 (stereo not drawn)	.	.	.	9%	-19%	-1%
CCn1c(=O)c2sccc2n2c(CCC(=O)Nc3cc(C)cc(C)c3)nnc12	.	.	.	6%	-1%	-3%
O=C1NN(c2ccc(F)c(Cl)c2)C(=O)/C1=C\c1cccc(OC(=O)c2cccs2)c1	-13	5	6	7%	?	0%
COc1ccc(CCNC(=O)c2cc3sccc3n2Cc2ccc(Cl)cc2)cc1OC	.	.	.	4%	13µM*	15µM*
CCn1c(COc2cccc3cccnc23)nnc1SC(F)F	11	-10	-20	-6%	9%	-12%
Cc1sc2nc(SCC(=O)N3CC(C)OC(C)C3)n(C)c(=O)c2c1C (stereo not drawn)	-10	10	1	3%	?	13µM*
O=C(CN1CCN(CC(=O)Nc2ccccc2Cl)CC1)Nc1ccc2c(c1)OCCO2	-6	-8	-2	6%	?	23µM*
CSc1ccc(C(=O)N2CCc3ccc(NC(=O)c4ccccn4)cc3C2)cc1	-15	0	1	9%	?	?
Cc1sc(NC(=O)Nc2ccccc2)c(C(N)=O)c1C	-7	-76*	-6	8%	?	-24%
CCCc1nc(SCC(=O)N2CCC(Cc3ccccc3)CC2)c2c(=O)n(C)c(=O)n(C)c2n1	0	16	2	4%	21µM*	16µM*
CC(=O)SC(C[N+](=O)[O-])c1cn(C(C)=O)c2ccccc12 (stereo not drawn)	-5	-82*	-4	7%	4.6µM*	2.9µM*
O=C(NC(Cc1ccccc1)c1nc2ccccc2[nH]1)c1cccc([N+](=O)[O-])c1 (stereo not drawn)	-16	-15	-11	-2%	21µM*	?
O=C(N/N=C/c1ccccc1OC(=O)c1ccc2c(c1)OCO2)c1ccccc1	-23	0	3	2%	4.1µM*	4.1µM*
COc1cc(/C=C2/CCCC(C(=O)C(F)(F)F)=C2O)ccc1O	4	-24	1	.	11%	-18%
CCOC(=O)c1c(C)[nH]c(C)c1C(=O)COC(=O)c1cccnc1OCC	-1	9	-1	1%	?	-18%
Cc1cccc(NC(=O)CN2CCN(CC(=O)NCc3ccc(Cl)cc3Cl)CC2)c1C	4	2	6	0%	23µM*	?
COc1cccc(C(=O)NC2CC(C)(C)Cc3c2cnn3-c2cccc(F)c2)c1OC (stereo not drawn)	-6	i	-2	2%[56.1 µM]	23µM*	18µM*
COc1cc(CC(=O)Nc2ccc3nc(SC)sc3c2)cc(OC)c1OC	-17	77	.	.	?	21µM*
NC(=O)C1CCN(C(=O)COc2ccc(S(=O)(=O)NC3CCCC3)cc2)CC1	1	-2	6	1%	10%	-5%

Assay outcomes deposited in PubChem BioAssay by National Center for Advancing Translational Sciences (NCATS).
